Results: PubChem BioAssay (NCI)
Compounds without any hit were thinned out: in the full panel of roughly 83,000, 20% have a hit.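 Percent growth is the endpoint: 0 to 100 indicates growth inhibition (40 means 60% inhibition), 0 means no net growth, and negative values indicate cell death.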 The source made the active and inactive calls.

What follows are compounds tested on CAKI-1 renal (assay: NCI-60 one-dose screen, 48 h (100 = growth as untreated, 0 = no growth, -100 = all killed)). Settings: 10 µM unless noted.
Description: Growth inhibition of the CAKI-1 human tumor cell line is measured as a screen for anti-cancer activity. Cells are grown in 96 well plates and exposed to the test compound for 48 hours. Compounds are tested at a single concentration, which is 10^-5 M for most compounds. The reported endpoint is percent growth (GI% or GIPRCNT), where numbers from 0 - 100% represent growth inhibition, and numbers from -100% - 0 represent cell death. For example, a value of 40 represents 60% growth inhibition. A value of 0 means no net growth occurred over the course of the experiment. A value of -40 indicates 40% of cells at the beginning of the experiment died by the end of the experiment. A value of -100 means all cells are dead at the end of the experiment.
NCI-60 Human Tumor Cell Lines Screen was performed using the standard one-dose NCI protocol, which is described in more detail at https://dtp.cancer.gov/discovery_development/nci-60/default.htm.
Compounds with GIPRCNT values below 10 were considered active. Activity score was based on GIPRCNT using the following formula: […]
Score is 0 for GIPRCNT values of 100 or above, 50 for GIPRCNT values of 0, and 100 for GIPRCNT values of -100.

Structure (SMILES) | growth
Cc1ccccc1Nc1nc2nonc2nc1Nc1cccc(C)c1C | 48.9% (inactive)
C=C1C[C@H](O)[C@H](Br)C(C)(C)[C@@]12CCC(C)=C(Cl)C2 | 16.3% (inactive)
COCC(=O)NC/C=C/c1ccc2ncnc(Nc3ccc(Oc4ccc(C)nc4)c(C)c3)c2c1 | 18.6% (inactive)
CCOc1cc2ncc(C#N)c(Nc3ccc(OCc4ccccn4)c(Cl)c3)c2cc1NC(=O)/C=C/CN(C)C | 5.2% (active)
CO[C@H]1C[C@@H]2CC[C@@H](C)[C@@](O)(O2)C(=O)C(=O)N2CCCC[C@H]2C(=O)O[C@H]([C@H](C)C[C@@H]2CC[C@@H](OP(C)(C)=O)[C@H](OC)C2)CC(=O)[C@H](C)/C=C(\C)[C@@H](O)[C@@H](OC)C(=O)[C@H](C)C[C@H](C)\C=C/C=C/C=C/1C | 50.1% (inactive)
O=C(Nc1ccc(N=Nc2ccccc2)cc1)c1cccc2ccccc12 | 70.8% (inactive)
COc1ccc(C2CC(=O)c3c(O)c(OC)c(OC)c(OC)c3O2)cc1O (stereo not given) | 38.9% (inactive)
COc1cc2ncnc(Oc3cccc(NC(=O)Nc4cc(C(C)(C)C(F)(F)F)on4)c3)c2cc1OC | 8.99% (active)
CCNC(=O)C#Cc1ccc2c(C(=Nc3ccc(CN(C)C)cc3)c3ccccc3)c(O)[nH]c2c1 | 32.7% (inactive)
O=S1(=O)OC(c2ccc(O)c(Cl)c2)(c2ccc(O)c(Cl)c2)c2ccccc21 | 90.2% (inactive)
COc1ccc(-c2ccc3c(N4CCOC[C@@H]4C)nc(N4CCOC[C@@H]4C)nc3n2)cc1CO | -14.6% (active)
Cc1cc(C(=O)Nc2cc(Oc3ccc4nc(NC(=O)C5CC5)cn4n3)ccc2C)n(C)n1 | 23.8% (inactive)
COc1cc2cc(NCc3ccc(F)cc3)nc(C)c2cc1OC | 67% (inactive)
COc1cc(Nc2c(C#N)cnc3cc(OCCCN4CCN(C)CC4)c(OC)cc23)c(Cl)cc1Cl | 31% (inactive)
CCCCN1C(=O)c2cccc3c(-c4ccc5c(c4)ncn5C4CCCCC4)ccc(c23)C1=O | 93.7% (inactive)
CC(C)(C)c1cnc(CSc2cnc(NC(=O)C3CCNCC3)s2)o1 | 16.5% (inactive)
CC(C)(O)CC(=O)NCCn1ccc2ncnc(Nc3ccc(Oc4cccc(C(F)(F)F)c4)c(Cl)c3)c21 | 19.2% (inactive)
O=C(Nc1nc2cccc(-c3ccc(CN4CCS(=O)(=O)CC4)cc3)n2n1)C1CC1 | 88.4% (inactive)
CCN(CC)CCOc1ccc(/C(=C(\C)c2ccc(Cl)cc2)c2ccc(Cl)cc2)cc1 | 83.4% (inactive)
Cn1cnc2c(F)c(Nc3ccc(Br)cc3F)c(C(=O)NOCCO)cc21 | 45.9% (inactive)

Structure (SMILES) | growth
Cc1cn(-c2cc(NC(=O)c3ccc(C)c(Nc4nccc(-c5cnccn5)n4)c3)cc(C(F)(F)F)c2)cn1 | 97.6% (inactive)
N#CCNC(=O)c1ccc(-c2ccnc(Nc3ccc(N4CCOCC4)cc3)n2)cc1 | -5.7% (active)
CN(C[C@@H]1COCCO1)S(=O)(=O)Nc1ccc2ccc3ncc(-c4cnn(C)c4)cc3c(=O)c2c1 | 7.99% (active)
CCN(CC)CCNC(=O)c1c(C)[nH]c(/C=C2\C(=O)Nc3ccc(F)cc32)c1C | 17.5% (inactive)
NC1=Nc2ccccc2N(O)N1 | 91.8% (inactive)
C[C@@H]1COC(Nc2ccc3ncnc(Nc4ccc(OCc5nccs5)c(Cl)c4)c3c2)=N1 | 36.4% (inactive)
Cc1ccc(-c2cc3c(SCC(=O)Nc4cc(C(F)(F)F)ccc4Cl)nccn3n2)cc1 | 30.2% (inactive)
COc1ccc(-c2cc3c(C)nc(N)nc3n(C3CCC(OCCO)CC3)c2=O)cn1 (stereo not given) | -43.4% (active)
CN1CCN(c2nc(C3=C(c4c[nH]c5ccccc45)C(=O)NC3=O)c3ccccc3n2)CC1 | 54.9% (inactive)
O=C(Nc1cn[nH]c1-c1nc2ccc(CN3CCOCC3)cc2[nH]1)NC1CC1 | 23.2% (inactive)
C/C(=C(/c1ccc(Cl)cc1)c1ccc(OCCN2CCCC2)cc1)c1ccccc1 | 81.8% (inactive)
CC(C)CC(=O)Nc1n[nH]c2c1CN(C(=O)C1CCN(C)CC1)C2(C)C | 39.8% (inactive)
O=C1C=CC2(NN=C(c3ccccc3)N2c2cccc(Cl)c2)C(Cl)=C1 (stereo not given) | 79.8% (inactive)
CS(=O)(=O)CCNCc1ccc(-c2ccc3ncnc(Nc4ccc(OCc5cccc(F)c5)c(Cl)c4)c3c2)o1 | 40.1% (inactive)
COC(=O)[C@]12CC[C@@H](C)[C@H](C)[C@@H]1C1=CC[C@@H]3[C@@]4(C)C(c5cnco5)=C[C@@](C)(CO)C4=CC[C@@]3(C)[C@]1(C)CC2 | 34% (inactive)
COc1cc2nccc(Oc3ccc(NC(=O)Nc4cc(C)on4)c(Cl)c3)c2cc1OC | 2.09% (active)
C=C1C(=O)O[C@H]2[C@H]1CC/C(CNC(=O)c1cc3cc(OC)ccc3[nH]1)=C\CC[C@@]1(C)O[C@@H]21 | -74.1% (active)
CC(=O)Nc1cccc(-n2c(=O)n(C3CC3)c(=O)c3c(Nc4ccc(I)cc4F)n(C)c(=O)c(C)c32)c1 | 27.1% (inactive)
CC(N)C(Cc1ccc(Cl)cc1)c1ccc(Cl)cc1 (stereo not given) | 59.6% (inactive)
O=C(c1ccc(/C=C/c2n[nH]c3ccccc23)cc1)N1CCNCC1 | 11.7% (inactive)
